Sampled rows, rich in hits. Any-hit rate of the full collection: about 6.2%.
AI-2 QS mod: modulators of Vibrio harveyi AI-2 quorum sensing system | hit rate 0.4% among 300,000 | activity change, % at 7.5 µM | Vibrio harveyi JMH597 AI-2 luminescence/OD600 ratio, 9 h; hits give low values; strain lacks LuxN and CqsS sensors; 0 = neutral-control median; in the data active means activity change below about -75%, passing the limit was not always enough;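 further: luminescence divided by OD600 gain over 9 h not by final OD600 alone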
Cardio protect: modulators protecting cardiomyocytes from myocardial damage | hit rate 0.63% among 360,000 | protection from H2O2 cell death, % at 20 µM | AID 588492 | H9c2 cardiomyocytes, H2O2 injury protection, ATPLite, 2 h;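 active means compounds giving at least 50% protection of heart cells from peroxide-induced death in the single-dose screen, raw or plate-pattern-corrected value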;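 further: 0% = DMSO wells with peroxide and 100% = DMSO wells without peroxide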
NTR1 ag: agonists of human neurotensin receptor NTR1 | P30989 | NTR1-U2OS beta-arrestin-GFP spot imaging, agonist mode | activation, % at 20 µM | hit rate 0.17% among 330,000;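 active means activation at or above 40% of the spot to cytoplasm intensity ratio, with at least 20 cells analyzed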;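 further: 0% = DMSO without peptide and 100% = 100 nM NTR1 peptide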
Target sequence (P30989 whole entry, looked up): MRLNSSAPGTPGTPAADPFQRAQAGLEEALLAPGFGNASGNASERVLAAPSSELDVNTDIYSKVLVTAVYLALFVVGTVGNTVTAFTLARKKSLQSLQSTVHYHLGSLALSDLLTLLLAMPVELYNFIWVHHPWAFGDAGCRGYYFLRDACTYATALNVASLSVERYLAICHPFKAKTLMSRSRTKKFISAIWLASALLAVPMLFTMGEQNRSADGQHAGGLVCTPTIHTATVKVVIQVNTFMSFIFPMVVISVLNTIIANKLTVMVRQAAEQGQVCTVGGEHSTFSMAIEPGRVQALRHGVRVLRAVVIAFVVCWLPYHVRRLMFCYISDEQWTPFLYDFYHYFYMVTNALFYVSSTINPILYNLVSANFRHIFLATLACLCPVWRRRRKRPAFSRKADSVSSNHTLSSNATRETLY
GRIN3A LBD mod: NR3A (human) ligand-binding domain modulation | NR3A LBD differential scanning fluorimetry, Tm shift; 0% = protein alone, 100% = glycine-bound protein | Tm shift relative to glycine control, % at 25 µM | hit rate 2.5% among 340,000;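 active means melting temperature shift of at least 10% of the positive control shift, at one fixed dose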
Mot1-301 SUMO: blocks SUMOylation pathway, rescuing yeast Mot1-301 growth; hit rate 1% among 320,000; growth rescue, % at 18.8 µM; S. cerevisiae Mot1-301 growth rescue, ATP luminescence, 38.5C; percent above DMSO median, 100 means doubled;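 active means every valid replicate shows activation above 250% relative to neutral control wells; inactive means the rest, any valid replicate at or below 250%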;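 further: OY570 slx delta 5 strain wells were the positive control but not used for scaling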
AHR act: human AHR activation. activation, % at 5 µM. P35869. hit rate 2.5% among 320,000. AID 2796. AHR-responsive luciferase reporter cells, luminescence; in the data active means activation above about 47%;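 further: 0% = vehicle wells and 100% = reference agonist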
Mot1 SUMO dose: inhibits SUMO pathway, affecting Mot1-301 yeast growth; shares compounds with Mot1-301 SUMO; S. cerevisiae Mot1-301 galactose growth, ATP luminescence, 24 h; -100 = growth of slx-deleted rescue strain; growth activity, percent, % at 42 µM; 2,300 tested, under 10 active; AID 493004;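 active means Signal drops as the depositor expects, and the fitted half-maximal dose is no more than ten times the top valid tested dose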;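 further: more negative values mean stronger growth rescue toward the control strain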
Active calls of the source: *.

`O=C(O)c1cc(-c2ccc3ccccc3n2)nc2ccccc12` gave AI-2 QS mod 13.4, Cardio protect -17.9, NTR1 ag 1.6, Mot1-301 SUMO 29.0 and AHR act 12.2.
For O=C(O)c1ccc(Cl)c(NCc2cccs2)c1 the results were AI-2 QS mod 36.5, Cardio protect -4.6, NTR1 ag -0.5, GRIN3A LBD mod 2.2, Mot1-301 SUMO 560.0*, AHR act 1.7 and Mot1 SUMO dose -0.1.
CCCCN1C(=O)C(CC(=O)NC2CCCCC2)CC(C(=O)N(C)C)=C1C (stereo not given) was read as Cardio protect 6.4.
Screening CC(C)c1ccc(C2C(C(=O)c3ccco3)=C(O)C(=O)N2CCN2CCOCC2)cc1 (stereo not given) returned AI-2 QS mod 29.0, Cardio protect 12.5, NTR1 ag 0.8, GRIN3A LBD mod 1.1, Mot1-301 SUMO active, AHR act 1.4 and Mot1 SUMO dose 0.4.
Screening Cc1ccc(/C=C/C(=O)c2ccc([N+](=O)[O-])o2)cc1 returned AI-2 QS mod 10.0, NTR1 ag 6.0, GRIN3A LBD mod -6.0, Mot1-301 SUMO active, AHR act -0.7 and Mot1 SUMO dose -0.1.
Cc1cccc(NC(=O)c2ccc(Cl)c(NC(=O)c3ccncc3)c2)c1C was read as AI-2 QS mod 17.1, Cardio protect -6.6, NTR1 ag 0.0, GRIN3A LBD mod -0.1, Mot1-301 SUMO 13.7 and AHR act -1.1.
O=C(CCN1C(=O)S/C(=C/c2ccccc2)C1=O)Nc1ccc(O)c(C(=O)O)c1 was read as AI-2 QS mod 28.0, Cardio protect -3.0, NTR1 ag -0.9, GRIN3A LBD mod -7.0, Mot1-301 SUMO 435.0*, AHR act 0.1 and Mot1 SUMO dose 0.4.
Screening O=C(N/N=C/c1ccccc1)c1cccc2ccccc12 returned AI-2 QS mod 2.9, Cardio protect -4.7, NTR1 ag -1.0, GRIN3A LBD mod 2.5, Mot1-301 SUMO -14.0 and AHR act 21.7.
For CCCOc1ccc([N+](=O)[O-])c(N)c1 the results were AI-2 QS mod -46.1, Cardio protect -7.6, NTR1 ag 0.3, GRIN3A LBD mod 3.3, Mot1-301 SUMO 788.4*, AHR act -3.2 and Mot1 SUMO dose 0.3.
Screening Cc1ccc(S(=O)(=O)NCc2ccc(C(=O)N3CCN(c4ccccn4)CC3)cc2)cc1 returned AI-2 QS mod 4.7, Cardio protect 15.8, NTR1 ag -2.0, GRIN3A LBD mod 3.3, Mot1-301 SUMO 662.0*, AHR act -0.7 and Mot1 SUMO dose 0.6.
CCOc1ccc(S(=O)(=O)N(CC(=O)NCc2ccncc2)c2ccc(C)cc2)cc1 was read as AI-2 QS mod 7.1, Cardio protect 1.8, NTR1 ag -0.3, GRIN3A LBD mod 0.0, Mot1-301 SUMO 11.7 and AHR act 0.3.
O=C(CN(c1cccc(C(F)(F)F)c1)S(=O)(=O)c1ccccc1)N1CCOCC1 was read as AI-2 QS mod 12.8, Cardio protect 12.9, NTR1 ag -0.2, GRIN3A LBD mod 1.2, Mot1-301 SUMO 6.5 and AHR act -2.8.
For O=C(NCc1ccc(F)cc1F)Nc1cnccc1C(F)(F)F the results were AI-2 QS mod 24.7, Cardio protect 0.9, NTR1 ag -1.4, GRIN3A LBD mod -0.2, Mot1-301 SUMO -18.4 and AHR act 14.3.
O=C(CNc1cccc(S(=O)(=O)N2CCOCC2)c1)Nc1ccccc1F was read as AI-2 QS mod 33.4, Cardio protect -1.9, NTR1 ag -0.4, GRIN3A LBD mod 2.0, Mot1-301 SUMO -3.3 and AHR act -0.3.
Screening Cc1ccc(O)c(NC(=O)c2cc(-c3ccccc3Cl)on2)c1 returned AI-2 QS mod -54.2, Cardio protect -5.6, NTR1 ag 5.8, GRIN3A LBD mod -0.4, Mot1-301 SUMO -8.5 and AHR act -4.8.
O=C(N/N=C/c1ccc(O)cc1)c1cccc(C(F)(F)F)c1 was read as AI-2 QS mod 17.4, Cardio protect 27.3, NTR1 ag 1.2, GRIN3A LBD mod 9.7, Mot1-301 SUMO -11.2 and AHR act 15.3.
Screening CCCS(=O)(=O)NC(=O)C1(C)CCN(C(=O)c2cccc(C(F)(F)F)c2)C1 (stereo not given) returned Cardio protect 3.8.
Cc1nc(C(F)(F)F)ccc1C(=O)N1CCCCCC1(C)C(=O)NCC(C)C (stereo not given) was read as Cardio protect -0.6.
Screening Cc1sc2ncnc(Nc3ccccc3)c2c1C returned AI-2 QS mod 17.0, Cardio protect -4.7, NTR1 ag 0.6, GRIN3A LBD mod 3.9, Mot1-301 SUMO 370.8*, AHR act 4.0 and Mot1 SUMO dose -0.3.
For CCn1c(SCC(N)=O)nnc1-c1cc2c(C)nn(-c3ccccc3)c2s1 the results were AI-2 QS mod 46.7, Cardio protect 13.3, NTR1 ag 11.8, GRIN3A LBD mod 2.0, Mot1-301 SUMO active, AHR act 10.3 and Mot1 SUMO dose 0.0.
`Cc1ccc(CNC(=O)C2CCC(=O)N(Cc3ccccc3F)C2)s1` (stereo not given) gave AI-2 QS mod 19.5, Cardio protect 0.3, NTR1 ag 1.3, GRIN3A LBD mod -0.2, Mot1-301 SUMO 0.5 and AHR act 3.7.
For CC(=O)c1c(C)[nH]c(C(=O)OCC(=O)Nc2cccc(S(=O)(=O)N(C)C)c2)c1C the results were AI-2 QS mod 9.5, Cardio protect -5.6, NTR1 ag -0.1, GRIN3A LBD mod -7.8, Mot1-301 SUMO -18.9 and AHR act 7.7.
`O=C(c1cc(N2CCCCC2)nc2ccccc12)N1CCOCC1` gave AI-2 QS mod 10.8, Cardio protect 2.0, NTR1 ag -0.8, GRIN3A LBD mod -0.8, Mot1-301 SUMO 12.8 and AHR act 7.3.
For CCCCOCCCNS(=O)(=O)Cc1ccccc1 the results were AI-2 QS mod 26.4, Cardio protect 1.5, NTR1 ag 0.1, GRIN3A LBD mod 0.4, Mot1-301 SUMO 366.3*, AHR act -0.8 and Mot1 SUMO dose 0.1.
`COc1ccc(CN2CC(=O)N(c3ccccc3C)C2=S)cc1OC` gave AI-2 QS mod 8.6, Cardio protect 2.9, NTR1 ag 2.8, GRIN3A LBD mod -0.6, Mot1-301 SUMO 672.3*, AHR act 2.7 and Mot1 SUMO dose -0.6.
For Cc1ccc(C2=NOC(C)(c3sc(-c4ccc(Cl)cc4)nc3C)C2)cc1 (stereo not given) the results were AI-2 QS mod 15.1, Cardio protect -1.6, NTR1 ag -2.4, GRIN3A LBD mod -13.6, Mot1-301 SUMO 13.5 and AHR act 0.4.
`O=C(CN1CCN(c2ccccc2F)CC1)Nc1nnc(C(F)(F)F)s1` gave AI-2 QS mod 0.8, Cardio protect -3.9, NTR1 ag -1.0, GRIN3A LBD mod -1.2, Mot1-301 SUMO active, AHR act 3.4 and Mot1 SUMO dose 0.1.
